# According to PubChem BioAssay (NCI):
# About 83,000 compounds went through this panel and 20% of them were active in at least one assay; those are over-represented in the sample as a whole.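 Single-concentration screen, 48 h exposure, 96-well plates. Endpoint: percent growth. Below 10 = active.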 Values without a mark were called inactive. Calls of active or inactive are those of the source.
# What was measured:
# Assay in all cases: NCI-60 one-dose screen, 48 h (100 = growth as untreated, 0 = no growth, -100 = all killed)
# HCT-15 colon = details: 10 µM unless noted
# HT29 colon = details: 10 µM unless noted
# SNB-75 CNS = details: 10 µM unless noted
# SNB-19 CNS = details: 10 µM unless noted
# U251 CNS = details: 10 µM unless noted
# PC-3 prostate = details: 10 µM unless noted
# SK-MEL-5 melanoma = details: 10 µM unless noted
# UACC-62 melanoma = details: 10 µM unless noted
# LOX IMVI melanoma = details: 10 µM unless noted
# SK-MEL-28 melanoma = details: 10 µM unless noted
# SK-MEL-2 melanoma = details: 10 µM unless noted
# EKVX NSCLC = details: 10 µM unless noted
# SN12C renal = details: 10 µM unless noted
# UO-31 renal = details: 10 µM unless noted
# TK-10 renal = details: 10 µM unless noted
# ACHN renal = details: 10 µM unless noted
# A498 renal = details: 10 µM
# HL-60(TB) leukemia = details: 10 µM unless noted
# CCRF-CEM leukemia = details: 10 µM unless noted
# CAKI-1 renal = details: 10 µM unless noted
Compound,growth (HCT-15 colon),growth (HT29 colon),growth (SNB-75 CNS),growth (SNB-19 CNS),growth (U251 CNS),growth (PC-3 prostate),growth (SK-MEL-5 melanoma),growth (UACC-62 melanoma),growth (LOX IMVI melanoma),growth (SK-MEL-28 melanoma),growth (SK-MEL-2 melanoma),growth (EKVX NSCLC),growth (SN12C renal),growth (UO-31 renal),growth (TK-10 renal),growth (ACHN renal),growth (A498 renal),growth (HL-60(TB) leukemia),growth (CCRF-CEM leukemia),growth (CAKI-1 renal) [%]
C/C=C(\C)C(=O)O[C@@H]1C(O)[C@H]2OC(COC(=O)CCC(=O)CCCCCC[C@H](CCCCC)O[C@@H]3OC(C)[C@H](OC(C)=O)C(O)[C@H]3O2)[C@H]1OC(=O)/C=C/c1ccccc1 (some centres not stated),13%,5.27% (active),1.65% (active),34.7%,8.26% (active),21.3%,-79.1% (active),-46.8% (active),-49.9% (active),18.5%,-1.53% (active),24.1%,17.2%,15%,11.7%,12%,14.8%,17.8%,24.2%,–
COC(=O)[C@@H](C)C[C@H](Cc1ccccc1)NC(=O)c1csc(CC[C@H](C(C)C)N(C)C(=O)[C@@H](NC(=O)[C@H]2CCCCN2C)C(C)C)n1,10.9%,3.34% (active),42.6%,35.4%,14.8%,27.6%,-19.5% (active),40.7%,28.6%,63.2%,35.7%,40.8%,36.5%,48.8%,60.5%,45.2%,0.74% (active),-34.4% (active),13.8%,–
O=[N+]([O-])CC(c1ccccc1Cl)c1c(-c2ccccc2)[nH]c2ccccc12 (configuration not stated),22.8%,8.38% (active),6.44% (active),45.4%,34.8%,31.6%,28.4%,30.7%,33.4%,61.4%,27.2%,40.6%,53.4%,45.1%,61.6%,39.7%,–,6.94% (active),23.6%,24.4
CCOC(=O)[C@@H](C)C[C@H](Cc1ccccc1)NC(=O)c1csc([C@@H](C[C@H](C(C)C)N(C)C(=O)[C@@H](NC(=O)[C@H]2CCCCN2C)C(C)(C)C)OC(C)=O)n1,7.37% (active),0.339% (active),11.9%,24%,14.7%,21.1%,-46.2% (active),27%,10.1%,51.2%,1.39% (active),31.5%,13.3%,20.6%,49.2%,17.1%,-11.4% (active),-33.2% (active),1.8% (active),–
Cc1cnc(/C=C/C(=O)O)cc1-c1cc2c(cc1C)C(C)(C)CCC2(C)C,53.9%,68.3%,62.5%,97.4%,70.9%,74.8%,62.8%,65.8%,47.9%,41.5%,74.4%,46%,90.5%,68.4%,113%,81.7%,–,63.3%,85%,79
COC(=O)C12CC(NC(=O)c3csc([C@@H](C[C@H](C(C)C)N(C)C(=O)[C@@H](NC(=O)[C@H]4CCCCN4C)C(C)C)OC(C)=O)n3)(C1)C2,5.8% (active),2.39% (active),47%,29.1%,20.7%,23%,-38.8% (active),37.2%,22.2%,62.4%,28.5%,44%,24.5%,44.4%,56.5%,22.9%,-1.32% (active),-38.9% (active),8.23% (active),–
CCCC[C@H](NC(=O)[C@H]1CCCCN1C)C(=O)N(C)[C@H](C[C@@H](OC(C)=O)c1nc(C(=O)N[C@@H](Cc2ccccc2)C[C@H](C)C(=O)OCC)cs1)C(C)C,20.4%,-16.4% (active),41.9%,37.5%,5.09% (active),17.5%,-26% (active),46.2%,17.9%,67.4%,11.8%,47.8%,23.9%,31.9%,-7.07% (active),13.5%,-11.9% (active),-25.7% (active),8.81% (active),–
COC(=O)[C@@]1(C)CC[C@]2(C)CC[C@]3(C)C4=CC=C5C(=CC(=O)C(O)=C5C)[C@]4(C)CC[C@@]3(C)[C@@H]2C1,-83.7% (active),-74.1% (active),-78.9% (active),-94.2% (active),-97.4% (active),-88.5% (active),-97.1% (active),-92.7% (active),-90.5% (active),-92.9% (active),-87.6% (active),-77.8% (active),-88.2% (active),-99.4% (active),-95.7% (active),-100% (active),-97.9% (active),-53.1% (active),-41.2% (active),–
